# Unmarked numbers belong to inactive results. For part of these data: Results with a measured potency or affinity are listed apart. Active and inactive are the calls of the source. No rule for the calls is given here.
# Tests used:
# [1] = Ebola virus entry assay, green fluorescence channel
# [2] = Ebola virus entry assay, blue channel fluorescence
# [3] = Ebola virus entry assay, ratio channel
# [4] = Ebola virus entry assay, reporter ratio channel; Channel type: primary
# For efficacy in this document: 0% is about no effect.
SMILES,efficacy [1],AC50 [2],outcome [3],AC50 [4],AC50 [3]
CCN(CC)CCOC(=O)C(c1ccccc1)c1ccccc1,39%,20 µM (active),inactive,39.8 µM (active),–
CN(CCCN1c2ccccc2CCc2ccccc21)CC(=O)c1ccc(Cl)cc1,78.9%,22.4 µM (active),–,25.1 µM (active),25.1 µM (active)
CN(C)[C@@H]1C(=O)C(C(=O)NCN2CCCC2)=C(O)[C@@]2(O)C(=O)C3=C(O)c4c(O)cccc4[C@@](C)(O)C3C[C@@H]12 (some centres not stated),145%,11.2 µM (active),–,11.2 µM (active),11.2 µM (active)
CCOC(=O)COc1ccc2c(C)c(CCN(CC)CC)c(=O)oc2c1Cl,158%,28.2 µM (active),–,25.1 µM (active),25.1 µM (active)
CCN(CCCCOC(=O)c1ccc(OC)c(OC)c1)C(C)Cc1ccc(OC)cc1 (configuration not stated),112%,20 µM (active),–,15.8 µM (active),15.8 µM (active)
CC(C)COCC(CN(Cc1ccccc1)c1ccccc1)N1CCCC1 (configuration not stated),-190%,2.82 µM (active),–,2 µM (active),2 µM (active)
CN(C)CCOc1ccccc1Cc1ccccc1,74.8%,3.55 µM (active),–,3.16 µM (active),3.16 µM (active)
COc1cccc(CCc2ccccc2OCC(CN(C)C)OC(=O)CCC(=O)O)c1 (configuration not stated),95.8%,1.78 µM (active),–,2 µM (active),2 µM (active)
O=C(OCC(O)CO)c1ccccc1Nc1ccnc2cc(Cl)ccc12 (configuration not stated),41.9%,39.8 µM (active),–,20 µM (active),20 µM (active)
CN(C(=O)CN(CCO)CC(=O)N(C)C(C)(C)Cc1ccccc1)C(C)(C)Cc1ccccc1,43.4%,7.94 µM (active),–,5.62 µM (active),5.62 µM (active)
c1ccc(CN(CC2=NCCN2)c2ccccc2)cc1,60.7%,39.8 µM (active),inactive,39.8 µM (active),–
C[C@@H]1C[C@H]2[C@@H]3CCC4=CC(=O)C=C[C@]4(C)[C@@]3(Cl)[C@@H](O)C[C@]2(C)[C@@]1(OC(=O)c1ccco1)C(=O)CCl,39.8%,25.1 µM (active),–,10 µM (active),10 µM (active)
CCOC(=O)[C@H](CCc1ccccc1)N[C@H]1CCc2ccccc2N(CC(=O)O)C1=O,88%,3.98 µM (active),–,3.98 µM (active),3.98 µM (active)
COc1cc(C(=O)OCCCN2CCCN(CCCOC(=O)c3cc(OC)c(OC)c(OC)c3)CC2)cc(OC)c1OC,89.6%,17.8 µM (active),–,12.6 µM (active),12.6 µM (active)
CN1CCN(CCC(=O)N2c3ccccc3Sc3ccc(C(F)(F)F)cc32)CC1,68.9%,4.47 µM (active),–,2.82 µM (active),2.82 µM (active)
CCc1ccc(C(=O)C(C)CN2CCCCC2)cc1 (configuration not stated),36.6%,39.8 µM (active),inactive,28.2 µM (active),–
CC(C(O)c1ccccc1)N(C)CCOC(c1ccccc1)c1ccccc1 (configuration not stated),65%,3.16 µM (active),–,2.82 µM (active),2.82 µM (active)
CC(=O)O[C@]1(C(C)=O)CC[C@H]2[C@@H]3C=C(Cl)C4=CC(=O)CC[C@]4(C)[C@H]3CC[C@@]21C,83.2%,28.2 µM (active),–,28.2 µM (active),28.2 µM (active)
